Activity calls are given as the source filed them.

Here are results for eight molecules from PubChem BioAssay.

The subject of assay [1] is Plasmodium falciparum Sir2 (PF13_0152, Sir2A). The assay is described as follows: Plasmodium falciparum Sir2A binding compounds – biochemical, small-molecule microarray, 635 nm fluorescence, primary screen (AID 1098).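 Note: score merges spot fluorescence intensity with its signal-to-noise ratio.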 The following applies: fluorescence 635 nm, higher = more signal.
Assay [2] in a line: probe aDKK1 binding to arrayed compounds – biochemical, biotinylated probe, 635/667 nm fluorescence, primary screen (AID 1099).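 Note: score merges 667nm spot fluorescence with signal to noise across triplicate slides.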 The following applies: small-molecule microarray, higher = more signal.
Assay [3] is described as follows: probe aCHRDL2 binding to arrayed compounds – biochemical, biotinylated probe, 635/667 nm fluorescence, primary screen (AID 1100). Particulars: small-molecule microarray, higher = more signal.
Assay [4] is described as follows: change in splice reporter luminescence, either direction, cell-based, HEK293, spliceosome inhibition project, primary screen (AID 1101).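 Note: HEK293 cells carrying a splicing-competent luciferase reporter gene; test concentration not given here.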 The following applies: HEK293 splicing luciferase reporter, 24 h, higher = more signal, called active from +8 up or from −8 down. For orientation: In a reporter assay the amount or activity of a reporter protein is the signal.
Assay [5] concerns the target Fibroblast growth factor 10 (Homo sapiens) (UniProt O15520). Put plainly: compounds binding fibroblast growth factor 10 – biochemical, small-molecule microarray, 635 nm fluorescence, primary screen (AID 1102). Particulars: FGF10 binding, fluorescence 635 nm, higher = more signal.
The subject of assay [6] is glycogen synthase kinase-3 (GSK3A per assay name; protocol says GSK3B). The assay is described as follows: compounds binding glycogen synthase kinase-3 – biochemical, small-molecule microarray, 635 nm fluorescence, GSK3A, primary screen (AID 1103). Note: the record names both GSK3A and GSK3B. Particulars: fluorescence 635 nm, higher = more signal.
Assay [7] addresses Epidermal growth factor receptor (Homo sapiens) (UniProt P00533). The assay is described as follows: compounds binding epidermal growth factor receptor – biochemical, small-molecule microarray, 635 nm fluorescence, primary screen (AID 1104).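 Note: score merges 667 nm emission intensity with spot signal to noise over triplicate slides.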 The following applies: EGFR binding, higher = more signal.
In assay [8] the target is Follistatin-related protein 3 (Homo sapiens) (UniProt O95633). The assay is described as follows: compounds binding follistatin-related protein 3 – biochemical, small-molecule microarray, 635 nm fluorescence, primary screen (AID 1105).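 Note: score merges emission near 667 nm and signal to noise per printed spot across three slides.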 Particulars: FSTL3 binding, higher = more signal.
Follistatin-related protein 3 (Homo sapiens), sequence (O95633 whole entry, looked up): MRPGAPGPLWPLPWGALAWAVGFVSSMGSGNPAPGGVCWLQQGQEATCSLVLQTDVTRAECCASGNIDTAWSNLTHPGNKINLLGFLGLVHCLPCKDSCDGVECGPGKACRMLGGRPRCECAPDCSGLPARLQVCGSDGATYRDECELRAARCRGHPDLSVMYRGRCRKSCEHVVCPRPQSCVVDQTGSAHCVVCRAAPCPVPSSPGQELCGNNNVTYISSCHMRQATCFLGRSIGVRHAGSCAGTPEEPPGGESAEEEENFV
Assay [9] concerns the target Dickkopf-related protein 1 (Homo sapiens) (UniProt O94907). The assay is described as follows: small molecules binding DKK1 protein – biochemical, small-molecule microarray, 635 nm fluorescence scan, primary screen (AID 1106).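 Note: score merges emission near 667 nm with signal to noise over three replicate slides.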 Particulars: higher = more signal.
In assay [10] the test system is Inhibin beta A chain (activin A). The assay is described as follows: small molecules binding activin A – biochemical, small-molecule microarray, 635 nm fluorescence scan, primary screen (AID 1107).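 Note: mouse activin A protein probed at 4.33 µg/mL on printed slides; score merges bound-protein fluorescence near 667 nm with spot signal-to-noise.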 The following applies: INHBA, higher = more signal.
The subject of assay [11] is Human papillomavirus type 1a protein E7 (residues 44-93). Put plainly: small molecules binding HPV E7 44-93 – biochemical, small-molecule microarray, residues 44-93, 635 nm fluorescence, primary screen (AID 1108).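 Note: E7 fragment applied at 1 µg/mL in TBST for 1 h at 4 C; score combines spot fluorescence with its signal to noise ratio.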 Particulars: fluorescence 635 nm, higher = more signal.
The nature of assay [12]: hepatitis C replication reporter changes, two-sided – Huh7 cells, luciferase reporter, HCV replication inhibitor project, primary screen (AID 1109).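 Note: huh7 hepatoma cells harbouring a luciferase neomycin HCV replicon reporter; luciferase luminescence as measure of HCV replicon replication; test concentration not given here.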 Particulars: Huh7 HCV replicon luciferase reporter, 48 h; higher = more signal.
Assay [13] concerns the target Left-right determination factor 2 (Homo sapiens) (UniProt O00292). The assay is described as follows: small molecules binding LEFTY2 protein – biochemical, small-molecule microarray, 635 nm fluorescence scan, primary screen (AID 1110). The following applies: higher = more signal.
In assay [14] the target is Calmodulin-1 (Homo sapiens) (UniProt P0DP23). The assay is described as follows: small molecules binding calmodulin-1 with EGTA – biochemical, small-molecule microarray, Cy5-labelled CALM1, profiling panel (AID 1111).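 Note: labelled calmodulin applied in Tris saline Tween buffer holding calcium plus EGTA and DTT.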 Particulars: Cy5-CALM1 binding fluorescence, higher = more signal.
For assay [15] the target is unchanged. Put plainly: small molecules binding Ca-loaded calmodulin-1 – biochemical, small-molecule microarray, Cy5-labelled CALM1, plus calcium, artefact control for SMM control-protein annotation, profiling panel (AID 1112).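 Note: score merges spot fluorescence with signal to noise from triplicate slides.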 Particulars: Cy5-CALM1 binding fluorescence, higher = more signal.
Assay [16] in a line: probe aWnt5a binding to arrayed compounds – biochemical, biotinylated probe, 635/667 nm fluorescence, primary screen (AID 1113).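 Note: score merges 667 nm fluorescence intensity with signal-to-noise per printed feature.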 Particulars: small-molecule microarray, higher = more signal.
The nature of assay [17]: probe aShh binding to arrayed compounds – biochemical, biotinylated probe, 635/667 nm fluorescence, primary screen (AID 1114).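 Note: probe is biotin-labelled aShh protein from a stem cell growth factor screen; measures binding of labelled protein to compounds printed on the slide; score merges feature fluorescence at 667 nm with signal-to-noise.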 Particulars: small-molecule microarray, higher = more signal.
Assay [18] in a line: probe aNog binding to arrayed compounds – biochemical, biotinylated probe, 635/667 nm fluorescence, primary screen (AID 1115).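 Note: probe is biotinylated aNog protein used at 0.15 µg/mL for 1 h at 4 C; z-score combines 667 nm fluorescence of each spot with its signal to noise.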 The following applies: small-molecule microarray, higher = more signal.
The target of assay [19] is Torsin-1A-interacting protein 1 (Homo sapiens) (UniProt Q5JTV8). Put plainly: compound microarray binding of lysate hLAP1 – cell lysate, small-molecule microarray, COS7 lysate, 635/667 nm fluorescence, primary screen (AID 1116). The following applies: 635 nm fluorescence, higher = more signal.
Torsin-1A-interacting protein 1 (Homo sapiens), sequence (Q5JTV8 whole entry, looked up): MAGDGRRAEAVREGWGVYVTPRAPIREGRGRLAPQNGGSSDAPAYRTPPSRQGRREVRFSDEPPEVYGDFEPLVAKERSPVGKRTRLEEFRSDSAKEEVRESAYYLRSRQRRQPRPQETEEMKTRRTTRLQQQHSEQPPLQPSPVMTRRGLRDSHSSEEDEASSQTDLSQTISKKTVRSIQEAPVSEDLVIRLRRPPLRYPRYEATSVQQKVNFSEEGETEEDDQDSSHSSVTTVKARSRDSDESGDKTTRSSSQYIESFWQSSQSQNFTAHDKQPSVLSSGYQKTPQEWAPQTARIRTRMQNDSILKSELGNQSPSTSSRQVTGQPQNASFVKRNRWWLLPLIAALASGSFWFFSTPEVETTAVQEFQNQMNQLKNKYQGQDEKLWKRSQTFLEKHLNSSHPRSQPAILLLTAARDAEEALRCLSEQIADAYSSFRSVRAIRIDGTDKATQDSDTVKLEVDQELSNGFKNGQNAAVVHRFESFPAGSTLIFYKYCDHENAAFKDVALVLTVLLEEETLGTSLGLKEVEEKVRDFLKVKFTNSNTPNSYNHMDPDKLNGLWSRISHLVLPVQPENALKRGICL
Assay [20] addresses Alpha-bungarotoxin (Bungarus multicinctus) (UniProt P60615). The assay is described as follows: compounds binding labelled alpha-BTX control protein – biochemical, small-molecule microarray, Alexa647 label, 635/667 nm fluorescence, artefact control for SMM control protein annotation, profiling panel (AID 1117). Particulars: alpha-BTX-A647 binding fluorescence, higher = more signal.

Left-right determination factor 2 (Homo sapiens), sequence (O00292 whole entry, looked up): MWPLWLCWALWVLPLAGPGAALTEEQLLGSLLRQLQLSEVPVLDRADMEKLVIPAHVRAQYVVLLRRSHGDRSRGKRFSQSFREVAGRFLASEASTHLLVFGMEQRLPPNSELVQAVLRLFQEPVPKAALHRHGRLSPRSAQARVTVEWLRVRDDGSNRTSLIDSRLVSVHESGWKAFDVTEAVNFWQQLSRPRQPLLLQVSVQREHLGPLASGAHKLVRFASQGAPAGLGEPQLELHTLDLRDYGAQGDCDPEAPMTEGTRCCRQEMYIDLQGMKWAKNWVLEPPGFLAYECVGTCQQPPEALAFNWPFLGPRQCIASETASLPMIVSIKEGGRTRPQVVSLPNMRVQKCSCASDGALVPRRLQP
Epidermal growth factor receptor (Homo sapiens), sequence (P00533 whole entry, looked up): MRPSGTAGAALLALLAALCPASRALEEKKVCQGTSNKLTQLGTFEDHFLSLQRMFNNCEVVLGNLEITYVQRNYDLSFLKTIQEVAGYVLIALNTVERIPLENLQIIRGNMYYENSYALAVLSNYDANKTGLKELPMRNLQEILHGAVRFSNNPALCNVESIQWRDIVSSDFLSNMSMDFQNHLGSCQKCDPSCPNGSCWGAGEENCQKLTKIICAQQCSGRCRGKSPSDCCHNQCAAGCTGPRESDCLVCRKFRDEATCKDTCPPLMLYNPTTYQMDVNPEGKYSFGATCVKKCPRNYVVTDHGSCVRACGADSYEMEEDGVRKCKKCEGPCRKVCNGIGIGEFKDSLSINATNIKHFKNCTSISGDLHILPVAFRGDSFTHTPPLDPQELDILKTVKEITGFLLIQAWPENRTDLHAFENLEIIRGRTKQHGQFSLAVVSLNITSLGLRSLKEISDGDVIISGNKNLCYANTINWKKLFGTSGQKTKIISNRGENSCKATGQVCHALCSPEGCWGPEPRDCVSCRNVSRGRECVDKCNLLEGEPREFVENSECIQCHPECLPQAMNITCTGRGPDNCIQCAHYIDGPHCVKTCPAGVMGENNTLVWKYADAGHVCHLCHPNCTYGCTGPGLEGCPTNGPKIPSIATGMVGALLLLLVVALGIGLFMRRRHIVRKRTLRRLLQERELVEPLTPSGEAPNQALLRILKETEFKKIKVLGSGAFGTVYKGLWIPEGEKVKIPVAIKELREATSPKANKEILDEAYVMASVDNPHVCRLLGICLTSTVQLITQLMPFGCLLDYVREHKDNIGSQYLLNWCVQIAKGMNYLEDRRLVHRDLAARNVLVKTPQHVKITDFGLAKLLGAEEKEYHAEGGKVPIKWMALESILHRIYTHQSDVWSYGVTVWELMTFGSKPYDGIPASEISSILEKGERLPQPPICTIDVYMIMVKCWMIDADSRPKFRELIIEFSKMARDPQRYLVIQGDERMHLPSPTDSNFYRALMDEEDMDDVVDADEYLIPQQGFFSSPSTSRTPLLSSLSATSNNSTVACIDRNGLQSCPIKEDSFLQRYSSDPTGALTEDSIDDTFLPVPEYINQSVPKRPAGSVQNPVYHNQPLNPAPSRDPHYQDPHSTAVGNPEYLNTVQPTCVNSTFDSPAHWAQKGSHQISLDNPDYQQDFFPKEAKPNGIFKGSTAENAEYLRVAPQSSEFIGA
Dickkopf-related protein 1 (Homo sapiens), sequence (O94907 whole entry, looked up): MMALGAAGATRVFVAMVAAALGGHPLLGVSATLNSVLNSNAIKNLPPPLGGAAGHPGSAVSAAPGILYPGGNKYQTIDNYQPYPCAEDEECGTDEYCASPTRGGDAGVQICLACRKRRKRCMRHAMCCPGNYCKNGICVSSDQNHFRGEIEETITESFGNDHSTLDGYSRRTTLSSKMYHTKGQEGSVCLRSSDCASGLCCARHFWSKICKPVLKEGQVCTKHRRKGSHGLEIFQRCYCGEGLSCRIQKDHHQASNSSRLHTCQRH
Alpha-bungarotoxin (Bungarus multicinctus), sequence (P60615 whole entry, looked up): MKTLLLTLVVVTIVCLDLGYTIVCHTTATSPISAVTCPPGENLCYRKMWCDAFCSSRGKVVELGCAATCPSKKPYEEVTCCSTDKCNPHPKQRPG
Fibroblast growth factor 10 (Homo sapiens), sequence (O15520 whole entry, looked up): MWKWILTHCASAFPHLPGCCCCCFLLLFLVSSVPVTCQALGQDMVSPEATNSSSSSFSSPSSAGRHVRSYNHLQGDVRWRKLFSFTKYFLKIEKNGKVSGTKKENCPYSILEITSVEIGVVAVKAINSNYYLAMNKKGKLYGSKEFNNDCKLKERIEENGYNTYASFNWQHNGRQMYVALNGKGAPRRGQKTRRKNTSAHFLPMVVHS

In the case of `CCCN1C(=O)[C@@]2(c3ccc([N+](=O)[O-])cc3)CC(=O)N(CC34CC5CC(CC(C5)C3)C4)[C@@H]2c2ccc(CO)cc21`, the composite z-score in assay [1] was -0.596; in assay [2], 0.0721; in [3], 0.342; in assay [5] it was -0.334; in assay [6], -0.619; in [7] it was -0.381. Also, the composite z-score in [8] was -0.701; in assay [9] it was -0.626; in assay [10], 0.378; in [11], 0.0595; in assay [13] it was -0.242; in assay [14] it was -0.0921. Also, the composite z-score in [15] was -0.647; in assay [16], -0.0203; in [17], -0.0519; in assay [18], -0.873; in assay [19], -0.38; in assay [20] it was -0.0061. The z-score in assay [4] is 0.331 (inactive); in assay [12], -0.767.
Turning to `C[N+](C)(C)CCCC[C@@H]1NC(=O)[C@H]2C[C@@H](C(=O)NCCCCCNC(=O)CS)[C@@H](c3cccc(OCCO)c3)N2C1=O`, the composite z-score is 1.57 in [1]; 0.242 in assay [2]; 0.47 in [3]; -0.166 in assay [5]; 0.272 in assay [6]; 0.412 in assay [7]. The composite z-score was -0.664 in [8]; 0.0501 in assay [9]; 0.761 in [10]; -0.0364 in assay [11]; -0.259 in assay [13]; -0.0728 in assay [14]. Moreover, the composite z-score in assay [15] is 0.297; in assay [16], -0.103; in assay [17] it was -0.0626; in [18], -0.234; in [19] it was 0.707; in [20] it was -0.307. In addition, the z-score in [4] was 1.12 (inactive); in assay [12], -0.709.
As for `COCCOC(=O)N1C(=O)[C@@]2(c3cc(C#CCCO)ccc31)[C@H](c1ccc(OCCO)cc1)N1[C@H](c3ccccc3)[C@H](c3ccccc3)OC(=O)[C@H]1[C@@H]2C(=O)N1CCCCCCC1`, the composite z-score in [1] was 1.23; in [2], 2.43; in assay [3] it was 1.51; in assay [5], 1.25; in [6], 1.32; in [7], 1.32. Moreover, the composite z-score in [8] came out at 1.54; in assay [9] it was 1.85; in [10], 1.73; in [11] it was 0.371; in assay [13] it was 1.39; in assay [14], 1.99. For the same molecule, the composite z-score came to 0.953 in [15]; 0.779 in assay [16]; 0.599 in [17]; 0.952 in [18]; 3.39 in assay [19]; 2.3 in assay [20]. Also, the z-score in assay [4] is 0.458 (inactive); in assay [12] it was -0.882.
With `CCCCC(O)C1C=CC2C(=O)N(c3ccccc3)C(=O)C2N1Nc1ccccc1` (stereo not given), the composite z-score in assay [1] is 0.664; in assay [2], 0.696; in [3] it was 0.91; in [5] it was 0.564; in assay [6], -0.501; in [7], -0.633. The composite z-score is -0.293 in assay [8]; -0.699 in assay [9]; 1.16 in assay [10]; 1.24 in assay [11]; -0.484 in assay [13]; 1.14 in [14]. In addition, the composite z-score in assay [15] was 1.06; in assay [16] it was 0.0153; in assay [17], 0.232; in [18], 0.331; in [19] it was 0.721; in assay [20] it was 1.45. For the same molecule, the values for the z-score in [4] and in assay [12] were 0.759 (inactive) and -0.375, respectively.
Turning to `COC(=O)C1(Cc2ccccc2)C=C2C(=C(C)C(=O)C2C)CN1` (stereo not given), the composite z-score in [1] was 1.66; in assay [2] it was 1.21; in assay [3], 1.22; in [5], 0.231; in assay [6] it was -0.333; in [7] it was -0.362. Moreover, the composite z-score in assay [8] was 0.513; in assay [9], -0.424; in assay [10] it was 1.43; in assay [11], -0.706; in assay [13], -0.479; in [14], 1.92. In addition, the composite z-score is 0.536 in [15]; -0.0644 in [16]; -0.0035 in assay [17]; 1.68 in [18]; 1.8 in assay [19]; 0.242 in assay [20]. Besides, the z-score is 1.44 (inactive) in assay [4] and 0.0597 in [12].
Turning to `O=C1c2ccccc2[C@@]2(Cc3ccccc3N(Cc3ccccc3)C2=O)[C@H](c2ccc(CO)cc2)N1Cc1ccccc1Cl`, the composite z-score was -0.493 in [1]; -0.0131 in assay [2]; 0.28 in [3]; -0.377 in assay [5]; -1.35 in [6]; -0.804 in assay [7]. In addition, the composite z-score in assay [8] is -0.277; in [9], -0.666; in assay [10], 0.54; in assay [11], -0.728; in assay [13], -0.44; in assay [14] it was -0.223. In addition, the composite z-score in assay [15] is 0.306; in [16] it was -0.202; in assay [17], -0.412; in assay [18], 0.105; in assay [19], -0.881; in assay [20], -0.0792. In addition, the z-score is -1.06 (inactive) in [4] and 0.0868 in assay [12].
As to `CN(C)C(=O)[C@]1(Cc2ccccc2)N=C(c2ccc(OCCCO)cc2)O[C@@H]1c1ccccc1CN=[N+]=[N-]`, the composite z-score was determined as 0.978 in assay [1]; 0.143 in assay [2]; 0.591 in [3]; 1.23 in assay [5]; 1.33 in assay [6]; 0.0699 in [7]. Moreover, the composite z-score in [8] was 0.741; in assay [9] it was -0.124; in assay [10], 0.406; in assay [11] it was 1.41; in [13], -0.273; in assay [14], 1.09. The composite z-score in assay [15] is 0.781; in assay [16] it was 0.027; in assay [17], 0.116; in assay [18], -0.294; in assay [19] it was 1.62; in assay [20] it was 1.15. The results for the z-score in assay [4] and in [12] were -0.741 (inactive) and -2.79, respectively.
Consider `O=C1O[C@H](c2ccccc2)[C@H](c2ccccc2)N2[C@H]1[C@@H](C(=O)O)[C@]1(C(=O)Nc3ccc(C#CCCO)cc31)[C@H]2c1ccc(OCCO)cc1`, for which the composite z-score is -0.164 in assay [1]; 0.564 in assay [2]; 0.834 in assay [3]; 1.12 in assay [5]; 1.27 in [6]; 0.0453 in assay [7]. Further, the composite z-score was determined as 0.446 in [8]; 0.488 in assay [9]; 1.31 in assay [10]; 1.12 in assay [11]; 0.453 in [13]; 1.05 in assay [14]. In addition, the composite z-score in assay [15] is 0.532; in assay [16] it was -0.0472; in [17], -0.0769; in [18], 0.133; in assay [19], 1.65; in assay [20], 2.47. Besides, the values for the z-score in assay [4] and in assay [12] were -0.155 (inactive) and -0.534, respectively.
